# Measured values published in PubChem BioAssay (NCATS).
# Records with an inconclusive call do not appear. Where a call stands in place of a potency, no number is given. The source made the active and inactive calls. The call rests on the fitted dose curve; in most records, active means well fitted inhibition curve with a large enough effect; inconclusive means small, poorly fitted or top-dose-only effect; inactive means flat fitted curve, though single readings scatter. Peptide text beside a SMILES is read from it.
# System: CP265
# Test: qHTS profiling for inhibitors of Plasmodium falciparum proliferation (AID 504749); further: nearly all actives have a fitted effect of over 60% in size
# Settings: P. falciparum in erythrocytes, SYBR Green DNA, 72 h; series mostly up to 12.8 µM
# Outline: (§1)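 Readout was DNA-dye fluorescence from lysed cultures, ex 485/em 535 nm. Parasitized red cells had grown 72 h with compound; data scaled between 0.29 uM artemisinin and DMSO wells and corrected using vehicle-only plates.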
# Potency means the concentration at half of the fitted maximal effect.
row,Compound,Potency
1,CC1CCC(C(C)C)C(=O)C1 (stereo not given),inactive
2,CC(=O)N[C@H](CC(C)C)C(=O)O,inactive
3,CC(C)C1CCC(C(=O)NC(Cc2ccccc2)C(=O)O)CC1 (stereo not given),inactive
4,COc1ccc2cc(C(C)CO)ccc2c1 (stereo not given),inactive
5,COc1ccc2cc1Oc1ccc(cc1)CC1c3c(cc4c(c3Oc3cc5c(cc3OC)CCN(C)C5C2)OCO4)CCN1C (stereo not given),8.91 µM (active)
6,CNC1C(OC2C(O[C@@H]3C(O)C(O)[C@@H](N=C(N)N)C(O)C3N=C(N)N)OC(C)[C@@]2(O)CO)OC(CO)C(O)C1O (stereo not given in full),inactive
7,CC1C2CCC3C4CC=C5CC(N(C)C)CC[C@@]5(C)C4CC[C@@]32CN1C (stereo not given in full),inactive
8,C[C@]12C=CC(=O)C=C1CCC1C2C(O)C[C@]2(C)C1CC[C@]2(O)C(=O)CO (stereo not given in full),inactive
9,COc1ccc2c(c1)N(C[C@@H](C)CN(C)C)c1ccccc1S2,inactive
10,CCOC(=O)C1=CC(OC(CC)CC)C(NC(C)=O)C(N)C1 (stereo not given),inactive
11,CN(C)CCc1c[nH]c2ccc(CC3COC(=O)N3)cc12 (stereo not given),inactive
12,NCC1CCC(N)C(O[C@@H]2C(O)[C@H](O[C@H]3OC(CO)C(O)C(N)C3O)[C@@H](N)C[C@H]2N)O1 (stereo not given in full),inactive
13,OCC1O[C@H](OC2C(CO)O[C@@](O)(CO)C2O)C(O)C(O)C1O (stereo not given in full),inactive
14,CC1(C)OC2CO[C@]3(COS(N)(=O)=O)OC(C)(C)OC3C2O1 (stereo not given in full),inactive
15,CC(=O)OC1CCC2C3CCc4cc(O)ccc4C3CCC12C (stereo not given),inactive
16,CN(C)CCCOC1C(C(O)CO)OC2OC(C)(C)O[C@@H]21 (stereo not given in full),inactive
17,COc1cc(C2c3cc4c(cc3C(O[C@@H]3OC5COC(c6cccs6)OC5C(O)C3O)C3COC(=O)C23)OCO4)cc(OC)c1O (stereo not given in full),2.82 µM (active)

# System: CP266
# Test: as above
# Settings: P. falciparum in erythrocytes, SYBR Green DNA, 72 h; series mostly up to 12.8 µM
# Outline: as §1
row,Compound,Potency
1,CCC(C)C(=O)OC1CCC=C2C=CC(C)C(CCC3CC(O)CC(=O)O3)[C@@H]21 (stereo not given in full),inactive
2,C[C@]1(c2ccccc2)OC(C(=O)O)=CC1=O,inactive
3,OCC1OC([S-])[C@H](O)C(O)C1O.[Au+] (stereo not given in full),inactive
4,COC(=O)N/N=C/C1=C[N+](=O)c2ccccc2[N+]1=O,inactive
5,CN1CC(=O)N=C1N,inactive
6,CNC1CC(N)[C@H](O)[C@@H](O[C@@H]2OC(CO)C3OC4(OC(C(N)CO)C(O)C(O)C4O)O[C@@H]3[C@H]2O)C1O (stereo not given in full),inactive
7,COC1C=CO[C@@]2(C)Oc3c(C)c(O)c4c(O)c(c(C=NN5CCN(C)CC5)c(O)c4c3C2=O)NC(=O)/C(C)=C\C=CC(C)C(O)[C@@H](C)C(O)C(C)[C@H](OC(C)=O)C1C (stereo not given in full),6.75 µM (active)
8,CC(=O)N[C@@H]1C(O)OC(CO)C(O)C1O (stereo not given in full),inactive
9,CCC(CCC(C)C1CCC2C3CC=C4CC(O)CC[C@@]4(C)C3CC[C@@]12C)C(C)C (stereo not given in full),inactive
10,O=C1OC(CO)C(O)C(O)C1O (stereo not given),inactive
11,COc1ccc(CC(N)C(=O)NC2C(CO)OC(n3cnc4c(N(C)C)ncnc43)C2O)cc1 (stereo not given),1.2 µM (active)
12,CCCC(=O)O[C@]1(C(=O)CO)CCC2[C@@H]3CCC4=CC(=O)CC[C@]4(C)C3C(O)C[C@]21C (stereo not given in full),inactive
13,COC(=O)C(Cc1ccccc1)NC(=O)C(N)CC(=O)O (stereo not drawn) (H-Asp-Phe-OMe; configuration not given here),inactive
14,CC[C@@]12CCCN3CCc4c(n(c5ccccc45)[C@](O)(C(=O)OC)C1)C32 (stereo not given in full),inactive
15,CC1(C)SC2C(N3C(=O)C(c4ccccc4)NC3(C)C)C(=O)N2C1C(=O)O (stereo not given),inactive
16,CC1CCC(C(C)C)C(=O)C1 (stereo not given),inactive
17,CC(=O)N[C@H](CC(C)C)C(=O)O,inactive
18,COc1ccc2cc(C(C)CO)ccc2c1 (stereo not given),inactive
19,CNC1C(OC2C(O[C@@H]3C(O)C(O)[C@@H](N=C(N)N)C(O)C3N=C(N)N)OC(C)[C@@]2(O)CO)OC(CO)C(O)C1O (stereo not given in full),inactive
20,CC1C2CCC3C4CC=C5CC(N(C)C)CC[C@@]5(C)C4CC[C@@]32CN1C (stereo not given in full),inactive
21,C[C@]12C=CC(=O)C=C1CCC1C2C(O)C[C@]2(C)C1CC[C@]2(O)C(=O)CO (stereo not given in full),inactive
22,CCOC(=O)C1=CC(OC(CC)CC)C(NC(C)=O)C(N)C1 (stereo not given),inactive
23,NCC1CCC(N)C(O[C@@H]2C(O)[C@H](O[C@H]3OC(CO)C(O)C(N)C3O)[C@@H](N)C[C@H]2N)O1 (stereo not given in full),inactive
24,OCC1O[C@H](OC2C(CO)O[C@@](O)(CO)C2O)C(O)C(O)C1O (stereo not given in full),inactive
25,CC1(C)OC2CO[C@]3(COS(N)(=O)=O)OC(C)(C)OC3C2O1 (stereo not given in full),inactive
26,CC(=O)OC1CCC2C3CCc4cc(O)ccc4C3CCC12C (stereo not given),inactive
27,CN(C)CCCOC1C(C(O)CO)OC2OC(C)(C)O[C@@H]21 (stereo not given in full),inactive
28,COc1cc(C2c3cc4c(cc3C(O[C@@H]3OC5COC(c6cccs6)OC5C(O)C3O)C3COC(=O)C23)OCO4)cc(OC)c1O (stereo not given in full),4.78 µM (active)
